# From PubChem BioAssay
# Several values for one entry are separate records, joined by “and”; a condition that tells them apart may be missing. Equal values may be shown once. Where a structure was tested more than once in an assay, its records may differ in their call. Activity calls are given as the source filed them. Unless noted, how the calls were made is not given here.
# What was measured:
# [1] = resazurin metabolic signal in HepG2 cells – cell-based, resazurin fluorescence, 24 h, PK04 Diversity Set, profiling panel (AID 1172); details: HepG2 viability, higher = more signal
# [2] = budding yeast growth changes without added modifier – OD600, strain BY4716, 24 h, basal condition, primary screen (AID 1173); details: S. cerevisiae BY4716 growth, OD600, 24 h; higher = more signal, called active from +8 up or from −8 down
# [3] = viability profiling in MM1S myeloma cells – cell-based, resazurin fluorescence, basal, 24 h, PK04 Diversity Set, profiling panel (AID 1174); details: higher = more signal, called active from +8 up or from −8 down;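 further: MM1S multiple myeloma cell line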
# [4] = target: Dihydroorotate dehydrogenase (quinone), mitochondrial (Plasmodium falciparum (isolate 3D7)) (UniProt Q08210); assay: inhibition of P. falciparum DHODH – biochemical, C-terminal His tag, absorbance 600 nm, primary screen (AID 1175); details: PfDHODH enzyme, DCIP absorbance 600 nm; higher = more signal, called active from +8 up or from −8 down;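 further: recombinant parasite enzyme with a five histidine tag at its C terminus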
# Chain of Dihydroorotate dehydrogenase (quinone), mitochondrial (Plasmodium falciparum (isolate 3D7)) (Q08210 whole entry, looked up): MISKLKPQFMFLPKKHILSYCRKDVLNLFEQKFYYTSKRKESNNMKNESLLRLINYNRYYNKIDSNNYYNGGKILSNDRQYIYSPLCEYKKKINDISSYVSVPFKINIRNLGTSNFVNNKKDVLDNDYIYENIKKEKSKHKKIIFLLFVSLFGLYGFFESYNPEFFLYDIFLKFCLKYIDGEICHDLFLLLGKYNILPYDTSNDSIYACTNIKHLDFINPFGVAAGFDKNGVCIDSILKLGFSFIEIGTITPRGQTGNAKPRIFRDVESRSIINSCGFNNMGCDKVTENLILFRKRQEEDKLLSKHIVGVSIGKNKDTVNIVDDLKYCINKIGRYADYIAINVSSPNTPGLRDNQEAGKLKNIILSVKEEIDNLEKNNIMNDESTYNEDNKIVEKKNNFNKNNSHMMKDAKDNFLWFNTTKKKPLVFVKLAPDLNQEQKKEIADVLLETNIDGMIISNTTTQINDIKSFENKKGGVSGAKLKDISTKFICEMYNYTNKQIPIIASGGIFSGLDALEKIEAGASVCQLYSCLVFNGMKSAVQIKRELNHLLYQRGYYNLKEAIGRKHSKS
# [5] = inhibition of PAO1 biofilm formation – strain PAO1, LB-PBS medium, absorbance 600 nm, primary screen (AID 1176); details: P. aeruginosa PAO1 growth/biofilm, A600, 12 h; higher = more signal
# [6] = growth modulation of vineyard yeast isolate – strain RM11-1a, OD600, basal, 24 h, primary screen (AID 1177);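 further: cultures grown under basal conditions with no added stressor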; details: S. cerevisiae RM11-1a growth, OD600, 24 h; higher = more signal, called active from +8 up or from −8 down
# [7] = growth of efflux-deficient E. coli DRC39 – strain DRC39, OD650, 24 h, E. coli filamentation inducers, primary screen (AID 1178);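 further: growth measured as culture turbidity by optical density at 650 nm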; details: E. coli DRC39 acrAB, higher = more signal, called active from +8 up or from −8 down
# [8] = growth of efflux-deficient E. coli DRC39 – strain DRC39, OD650, 48 h, E. coli filamentation inducers, primary screen (AID 1179);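 further: screen aims at cell division blockers that make cells filament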; details: E. coli DRC39 delta-acrAB growth, higher = more signal, called active from +8 up or from −8 down
# [9] = viability profiling in RPMI8226 myeloma cells – cell-based, resazurin fluorescence, basal, 24 h, PK04 Diversity Set, profiling panel (AID 1180); details: higher = more signal;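 further: RPMI8826 multiple myeloma cell line at 5000 cells per well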
# [10] = target: E3 ubiquitin-protein ligase XIAP (Homo sapiens) (UniProt P98170); assay: small molecules binding XIAP protein – biophysical, small-molecule microarray, fluorescence 635 nm, primary screen (AID 1181); details: higher = more signal;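 further: score merges 667 nm emission and signal to noise over triplicate slides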
# Chain of E3 ubiquitin-protein ligase XIAP (Homo sapiens) (P98170 whole entry, looked up, the tested form may be a part): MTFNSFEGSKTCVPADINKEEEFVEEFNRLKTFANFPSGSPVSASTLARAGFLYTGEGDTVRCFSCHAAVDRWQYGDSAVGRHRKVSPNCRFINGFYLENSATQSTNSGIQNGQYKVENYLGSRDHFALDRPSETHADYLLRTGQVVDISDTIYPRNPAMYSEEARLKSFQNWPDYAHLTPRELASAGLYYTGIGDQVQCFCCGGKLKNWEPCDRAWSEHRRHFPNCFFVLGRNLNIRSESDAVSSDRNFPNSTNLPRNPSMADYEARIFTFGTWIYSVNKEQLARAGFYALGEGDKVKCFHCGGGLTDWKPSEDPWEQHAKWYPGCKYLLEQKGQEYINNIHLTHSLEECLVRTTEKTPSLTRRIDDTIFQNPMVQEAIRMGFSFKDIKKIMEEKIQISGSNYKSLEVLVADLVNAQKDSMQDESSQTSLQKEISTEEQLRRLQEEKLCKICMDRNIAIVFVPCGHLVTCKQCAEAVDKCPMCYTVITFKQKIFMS
# [11] = test system: XIP peptide (Xip251-270) binding; assay: XIP fragment 251-270 binding compounds – biochemical, small-molecule microarray, fluorescence 635/667 nm, 0.1 µg/mL protein, primary screen (AID 1182); details: fluorescent protein binding, 635 nm, higher = more signal, called active from +8 up or from −8 down
# XIP peptide (Xip251-270) = assay: compounds binding XIP fragment 251-270 – biochemical, small-molecule microarray, fluorescence 635/667 nm, 0.5 µg/mL protein, primary screen (AID 1183); details: fluorescence 635 nm, higher = more signal
# [12] = blood-stage malaria parasite viability loss – strain 3D7, DAPI fluorescence, 100 nL, primary screen (AID 1184);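 further: parasites grown inside human red blood cells in medium with human serum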; details: P. falciparum 3D7 growth, 3 d, higher = more signal
# [13] = target: Homeobox protein Hox-A13 (Mus musculus) (UniProt Q62424); assay: disruptors of Hoxa13 oligonucleotide interaction – biochemical, fluorescence polarization, labeled oligonucleotide, primary screen (AID 1185); details: Hoxa13:DNA binding, 15 min, higher = more signal, called active from +8 up or from −8 down
# Chain of Homeobox protein Hox-A13 (Mus musculus) (Q62424 whole entry, looked up): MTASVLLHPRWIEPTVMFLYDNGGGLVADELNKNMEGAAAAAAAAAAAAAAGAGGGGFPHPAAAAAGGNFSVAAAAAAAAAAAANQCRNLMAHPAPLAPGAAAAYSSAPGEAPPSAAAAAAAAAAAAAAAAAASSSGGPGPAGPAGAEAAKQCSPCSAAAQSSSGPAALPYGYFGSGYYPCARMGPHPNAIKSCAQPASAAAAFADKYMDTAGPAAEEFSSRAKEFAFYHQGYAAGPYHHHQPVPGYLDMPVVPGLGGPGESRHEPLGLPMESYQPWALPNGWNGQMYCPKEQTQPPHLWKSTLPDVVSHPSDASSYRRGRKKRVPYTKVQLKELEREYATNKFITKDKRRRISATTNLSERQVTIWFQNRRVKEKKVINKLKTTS
# [14] = blockers of DNA damage checkpoint Chk1 activation – imaging, HeLa, hydroxyurea, phospho-Chk1 antibody, percent positive cells, primary screen (AID 1186); details: hydroxyurea-induced phospho-Chk1 immunofluorescence imaging, higher = more signal
# [15] = blockers of DNA damage checkpoint Chk1 activation – imaging, HeLa, hydroxyurea, phospho-Chk1 nuclear intensity, primary screen (AID 1187); details: hydroxyurea-induced phospho-Chk1 immunofluorescence imaging, higher = more signal
Compound,z-score [1],z-score [2],z-score [3],composite z-score [4],z-score [5],z-score [6],z-score [7],z-score [8],z-score [9],composite z-score [10],composite z-score [11],composite z-score (XIP peptide (Xip251-270)),z-score [12],z-score [13],z-score [14],z-score [15]
C=CCN(C(=O)C1N(CCCCCCO)C(=O)C2C(C(=O)O)C3C=CC21O3)c1ccc(OC)cc1 (stereo not drawn),0.831 and 0.525,-2.35 (inactive) and -2.45 (inactive),1.04 (inactive) and -0.294 (inactive),-1.78 (inactive) and -2.48 (inactive),-0.401 (inactive),-1.53 (inactive) and -0.292 (inactive),1.15 (inactive) and 0.43 (inactive),1.16 (inactive) and 0.716 (inactive),1.37 and 0.372,-0.0492 and 0.0972,1.14 (inactive) and 1.15 (inactive),-2.27 and -0.654,-0.424 and 0.0379,-1.08 (inactive) and -0.0174 (inactive),-0.598 (inactive) and -0.471 (inactive),-0.451 (inactive) and -0.198 (inactive)
C=CCN(C(=O)C1N(C(C)(C)CO)C(=O)C2C(C(=O)O)C3C=CC21O3)c1ccc(OC)cc1 (stereo not drawn),0.489 and -0.143,-0.684 (inactive) and 0.362 (inactive),1.01 (inactive) and 0.128 (inactive),0.2 (inactive) and -2.13 (inactive),-0.786 (inactive),0.643 (inactive) and 1.4 (inactive),1.33 (inactive) and 0.347 (inactive),1.09 (inactive) and 0.546 (inactive),0.592 and -0.39,-0.0771 and -0.0663,0.382 (inactive) and -0.0838 (inactive),-0.383 and -1.8,-0.445 and 0.004,-1.43 (inactive) and 0.701 (inactive),2.27 (inactive) and 0.407 (inactive),1.44 (inactive) and 0.526 (inactive)
CCOC(=O)C[C@H]1[C@H](OC(=O)c2ccccc2-c2ccccc2)[C@@H](NC(=O)Cc2ccc(OC)cc2)c2cc(OCCCO)ccc2N1C(=O)c1ccc2ccccc2n1,0.528 and 0.85,-1.31 (inactive) and -0.5 (inactive),1.19 (inactive) and 0.644 (inactive),0.34 (inactive) and 0.282 (inactive),0.456 (inactive),-0.484 (inactive) and -0.0944 (inactive),2.5 (inactive) and 0.544 (inactive),1.25 (inactive) and 0.422 (inactive),-0.0946 and 0.108,-0.289 and 0.299,-0.432 (inactive) and 0.387 (inactive),-0.398 and 0.0791,-0.543 and -0.616,-1.67 (inactive) and -0.554 (inactive),-0.015 (inactive) and -0.308 (inactive),0.0414 (inactive) and -0.162 (inactive)
C=CCN(C(=O)C(c1cccs1)N(CCOCCO)C(=O)/C=C\C(=O)O)C(C)(C)C (stereo not drawn),-0.403 and -0.304,-0.655 (inactive) and -0.25 (inactive),-0.102 (inactive) and 0.0032 (inactive),-2.84 (inactive) and -0.333 (inactive),-0.497 (inactive),0.432 (inactive) and 0.467 (inactive),1.15 (inactive) and 1.46 (inactive),1.61 (inactive) and 1.68 (inactive),-0.0043 and -0.146,0.0428 and 0.704,-0.344 (inactive) and 0.0156 (inactive),-0.281 and -0.228,0.0905 and 0.921,0.175 (inactive) and -0.386 (inactive),0.0502 (inactive) and -0.289 (inactive),-0.124 (inactive) and 0.0803 (inactive)
CCOC(=O)[C@@H]1CC=C2CC1C(=O)N1CCC[C@@H]1[C@H]2O[Si](C)(C)C(C)(C)C (stereo partly drawn),-0.464 and 1.65,0.0163 (inactive) and -8.53 (active),-0.226 (inactive) and 1.07 (inactive),-0.259 (inactive) and -0.198 (inactive),-0.0825 (inactive) and -0.377 (inactive),-1.35 (inactive) and 0.069 (inactive),0.03 (inactive) and 0.867 (inactive),0.262 (inactive) and -0.586 (inactive),-0.516 and 0.845,-0.343 and -0.171,-1.06 (inactive) and -0.793 (inactive),-1.29 and -0.354,1.82 and -0.618,-1.82 (inactive) and -4.44 (inactive),0.113 (inactive) and -0.726 (inactive),0.0897 (inactive) and -0.761 (inactive)
CC(C)N1CC=CC23O[C@@H]4C=CCCOC(=O)C4[C@H]2C(=O)N(C(C)CO)[C@@H]3C1=O (stereo partly drawn),-0.0777 and -1.21,-1.44 (inactive) and 0.111 (inactive),0.963 (inactive) and 0.93 (inactive),-0.0877 (inactive) and 1.49 (inactive),,-1.2 (inactive) and 0.934 (inactive),1.2 (inactive) and 1.42 (inactive),0.847 (inactive) and 1.13 (inactive),1.32 and 0.67,-0.128 and -0.133,1.78 (inactive) and 0.425 (inactive),0.716 and -0.58,-0.819 and -0.728,-3.49 (inactive) and -4.21 (inactive),-0.161 (inactive) and -0.496 (inactive),-0.309 (inactive) and -0.538 (inactive)
COC(=O)[C@@]1(Cc2ccc(F)cc2)[C@H]2c3cc(C(=O)N4CCCC4)n(Cc4c(CO)[nH]cc(C)c4=O)c3C[C@H]2CN1C(=O)c1ccccc1,-0.605 and 1.06,1.61 (inactive) and 2.35 (inactive),-1.14 (inactive) and -0.131 (inactive),0.0634 (inactive) and 0.524 (inactive),1.38 (inactive) and 0.895 (inactive),1.33 (inactive) and 1.72 (inactive),-0.573 (inactive) and -0.476 (inactive),-0.104 (inactive) and -0.339 (inactive),-1.14 and -1.39,0.221 and 0.0726,1.1 (inactive) and 0.516 (inactive),-0.307 and 0.761,-1.4 and -1.6,-5.99 (inactive) and -5.23 (inactive),0.113 (inactive) and 0.998 (inactive),0.0243 (inactive) and 0.533 (inactive)
C=CCN(C(=O)C1N(CCOCCO)C(=O)C2C(C(=O)O)C3C=CC21O3)c1ccc(OC)cc1 (stereo not drawn),0.0057 and 0.18,-0.174 (inactive) and -0.731 (inactive),0.267 (inactive) and -0.0413 (inactive),-0.511 (inactive) and -4.53 (inactive),-0.276 (inactive) and -0.0963 (inactive),-0.478 (inactive) and -0.298 (inactive),0.556 (inactive) and 1.24 (inactive),0.2 (inactive) and 0.638 (inactive),-0.0424 and 0.0858,0.0637 and 0.0264,-0.675 (inactive) and -0.315 (inactive),0.138 and 0.24,0.301 and -0.0133,-1.06 (inactive) and -0.636 (inactive),0.0962 (inactive) and 0.399 (inactive),-0.087 (inactive) and 0.191 (inactive)
CCOC(=O)c1ccc(NC(=O)O[C@H]2[C@H](OC(=O)Nc3ccccc3)[C@H](OC(=O)Nc3ccccc3)[C@@H](OC)O[C@@H]2CO)cc1,-1.03 and -1.82,0.645 (inactive) and -0.301 (inactive),-1.75 (inactive) and -3.01 (inactive),-0.299 (inactive) and -0.597 (inactive),2.37 (inactive) and 1.74 (inactive),2.14 (inactive) and 0.971 (inactive),-0.468 (inactive) and 0.363 (inactive),0.496 (inactive) and -0.189 (inactive),-1.53 and -2.7,0.23 and 0.108,0.706 (inactive) and 1.24 (inactive),0.844 and 0.901,-2.51 and -2.22,-1.14 (inactive) and -4.8 (inactive),0.143 (inactive) and 0.494 (inactive),0.337 (inactive) and 0.629 (inactive)
